Several values for one entry are separate records, joined by “and”; a condition that tells them apart may be missing. Equal values may be shown once. Screen size: about 5,500 compounds; about 2,000 (36%) were called active. About 18% were inconclusive and are not listed. No stated cut-off is given here; in the data, active means normalized growth mostly below about 0.91 (no sharp cut-off); inconclusive means no clear call, values can overlap the other calls; inactive means mostly above about 0.92. This is one part of the list.
Assay: chemical genetic growth profiling, strain panel (AID 1159580);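 further: tested at 20 µM; growth read once vehicle control cultures reached saturation at 30 °C; 1 = growth at the plate median or of vehicle wells; lower values mean less growth of the strain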
Details: growth OD

Measured: normalized growth

C1CCc2nnnn2CC1
inactive: S. cerevisiae deletion strains, locus YJR075W, strain HOC1, hits give low values 1.03 and 1.01 | S. cerevisiae deletion strains, locus YKL009W, strain mrt4, hits give low values 1.03 | S. cerevisiae deletion strains, locus YKL068W, hits give low values 1.02 | S. cerevisiae deletion strains, locus YKL085W, strain MDH1 (second series), hits give low values 1 | S. cerevisiae deletion strains, locus YKL085W, strain MDH1, hits give low values 1 | S. cerevisiae deletion strains, locus YKL160W, strain elf1, hits give low values 1.01 | S. cerevisiae deletion strains, locus YKL190W, strain CNB1, hits give low values 1 | S. cerevisiae deletion strains, locus YKR001C, strain vps1, hits give low values 1.02 | S. cerevisiae deletion strains, locus YKR026C, strain gcn3, hits give low values 1.01 | S. cerevisiae deletion strains, locus YKR091W, strain srl3, hits give low values 1 | S. cerevisiae deletion strains, locus YLL001W, strain dnm1, hits give low values 1 | S. cerevisiae deletion strains, locus YLL026W, hits give low values 1 | S. cerevisiae deletion strains, locus YLL041C, strain sdh2, hits give low values 1 | S. cerevisiae deletion strains, locus YLR027C, strain aat2, hits give low values 1 | S. cerevisiae deletion strains, locus YLR039C, strain RIC1, hits give low values 1.03 | S. cerevisiae deletion strains, locus YLR058C, strain SHM2, hits give low values 1.02 | S. cerevisiae deletion strains, locus YLR102C, strain apc9, hits give low values 1 | S. cerevisiae deletion strains, locus YLR113W, strain HOG1, hits give low values 0.985 | S. cerevisiae deletion strains, locus YLR221C, strain rsa3, hits give low values 1.01 | S. cerevisiae deletion strains, locus YLR258W, strain gsy2, hits give low values 1.01 | S. cerevisiae deletion strains, locus YLR262C, strain YPT6 (second series), hits give low values 1.02 | S. cerevisiae deletion strains, locus YLR262C, strain YPT6, hits give low values 1.04 | S. cerevisiae deletion strains, locus YLR268W, strain sec22, hits give low values 1.05 | S. cerevisiae deletion strains, locus YLR320W, strain mms22, hits give low values 1.01 | S. cerevisiae deletion strains, locus YLR330W, strain CHS5, hits give low values 1 | S. cerevisiae deletion strains, locus YLR342W, strain FKS1 (second series), hits give low values 1.01 | S. cerevisiae deletion strains, locus YLR342W, strain FKS1, hits give low values 1.01 | S. cerevisiae deletion strains, locus YLR357W, strain rsc2, hits give low values 0.983 | S. cerevisiae deletion strains, locus YLR370C, strain arc18, hits give low values 1.01 | S. cerevisiae deletion strains, locus YLR371W, strain rom2, hits give low values 1.02 | S. cerevisiae deletion strains, locus YLR384C, strain iki3, hits give low values 0.999 | S. cerevisiae deletion strains, locus YLR418C, strain cdc73, hits give low values 1.02 | S. cerevisiae deletion strains, locus YML016C, strain PPZ1, hits give low values 1.01 | S. cerevisiae deletion strains, locus YML032C, strain rad52, hits give low values 1.03 | S. cerevisiae deletion strains, locus YML120C, strain ndi1, hits give low values 0.998 | S. cerevisiae deletion strains, locus YML124C, strain tub3, hits give low values 1.01 | S. cerevisiae deletion strains, locus YMR058W, strain fet3, hits give low values 1.01 | S. cerevisiae deletion strains, locus YMR078C, strain ctf18, hits give low values 1.02 | S. cerevisiae deletion strains, locus YMR125W, strain sto1, hits give low values 1.01 | S. cerevisiae deletion strains, locus YMR129W, hits give low values 1.01 | S. cerevisiae deletion strains, locus YMR205C, strain PFK2, hits give low values 1.03 | S. cerevisiae deletion strains, locus YMR223W, strain ubp8, hits give low values 0.987 | S. cerevisiae deletion strains, locus YMR231W, strain pep5, hits give low values 1 | S. cerevisiae deletion strains, locus YMR263W, strain SAP30, hits give low values 1.03 | S. cerevisiae deletion strains, locus YMR307W, strain GAS1, hits give low values 1.01 | S. cerevisiae deletion strains, locus YNL067W, strain RPL9B, hits give low values 1.03 | S. cerevisiae deletion strains, locus YNL071W, strain lat1, hits give low values 0.999 | S. cerevisiae deletion strains, locus YNL128W, strain TEP1, hits give low values 1.02 | S. cerevisiae deletion strains, locus YNL153C, strain GIM3, hits give low values 1.02 and 1.14 | S. cerevisiae deletion strains, locus YNL175C, strain NOP13, hits give low values 1.01 | S. cerevisiae deletion strains, locus YNL183C, strain NPR1, hits give low values 0.918 | S. cerevisiae deletion strains, locus YNL197C, strain WHI3, hits give low values 1.01 | S. cerevisiae deletion strains, locus YNL209W, strain ssb2, hits give low values 1.01 | S. cerevisiae deletion strains, locus YNL224C, strain SQS1, hits give low values 1.02 | S. cerevisiae deletion strains, locus YNL233W, strain BNI4, hits give low values 0.982 | S. cerevisiae deletion strains, locus YNL248C, strain rpa49, hits give low values 0.994 | S. cerevisiae deletion strains, locus YNL250W, strain rad50, hits give low values 1 | S. cerevisiae deletion strains, locus YNL271C, strain bni1, hits give low values 1.02 | S. cerevisiae deletion strains, locus YNL298W, strain CLA4, hits give low values 1.01 | S. cerevisiae deletion strains, locus YNL307C, strain MCK1, hits give low values 1.01 | S. cerevisiae deletion strains, locus YNL322C, strain KRE1 (second series), hits give low values 1.01 | S. cerevisiae deletion strains, locus YNL322C, strain KRE1, hits give low values 1.01 and 1 | S. cerevisiae deletion strains, locus YNR049C, strain mso1, hits give low values 1.01 | S. cerevisiae deletion strains, locus YNR052C, strain pop2, hits give low values 1 | S. cerevisiae deletion strains, locus YOL006C, strain TOP1, hits give low values 1.08 | S. cerevisiae deletion strains, locus YOL012C, strain htz1 0.99 | S. cerevisiae deletion strains, locus YOL147C, strain pex11, hits give low values 1.01 | S. cerevisiae deletion strains, locus YOR001W, strain rrp6, hits give low values 1 | S. cerevisiae deletion strains, locus YOR061W, strain CKA2, hits give low values 1.01 | S. cerevisiae deletion strains, locus YOR069W, strain VPS5, hits give low values 1.02 | S. cerevisiae deletion strains, locus YOR070C, strain gyp1, hits give low values 0.999 | S. cerevisiae deletion strains, locus YOR080W, strain dia2, hits give low values 1 | S. cerevisiae deletion strains, locus YOR083W, strain WHI5 (second series), hits give low values 1.02 | S. cerevisiae deletion strains, locus YOR083W, strain WHI5, hits give low values 1.02 | S. cerevisiae deletion strains, locus YOR106W, strain vam3, hits give low values 1.01 | S. cerevisiae deletion strains, locus YOR136W, strain idh2, hits give low values 0.992 | S. cerevisiae deletion strains, locus YOR144C, strain elg1, hits give low values 1.01 | S. cerevisiae deletion strains, locus YOR184W, strain ser1, hits give low values 1.03 | S. cerevisiae deletion strains, locus YOR231W, strain MKK1, hits give low values 0.982 | S. cerevisiae deletion strains, locus YOR265W, strain rbl2, hits give low values 1.02 | S. cerevisiae deletion strains, locus YOR270C, strain vph1, hits give low values 1.04 | S. cerevisiae deletion strains, locus YOR290C, strain snf2, hits give low values 1.01 | S. cerevisiae deletion strains, locus YOR316C, strain cot1, hits give low values 1.01 | S. cerevisiae deletion strains, locus YPL051W, strain arl3, hits give low values 1.01 | S. cerevisiae deletion strains, locus YPL055C, strain LGE1, hits give low values 0.977 | S. cerevisiae deletion strains, locus YPL078C, strain atp4, hits give low values 1.01 | S. cerevisiae deletion strains, locus YPL106C, strain sse1, hits give low values 1 | S. cerevisiae deletion strains, locus YPL240C, strain hsp82, hits give low values 1.02 | S. cerevisiae deletion strains, locus YPL241C, strain CIN2, hits give low values 1 | S. cerevisiae deletion strains, locus YPL256C, strain CLN2, hits give low values 0.976 | S. cerevisiae deletion strains, locus YPR119W, strain clb2, hits give low values 1 | S. cerevisiae deletion strains, locus YPR141C, strain kar3, hits give low values 1 | S. cerevisiae deletion strains, locus YPR163C, strain tif3, hits give low values 1.02 | S. cerevisiae deletion strains, locus YPR167C, strain met16, hits give low values 1.01 | S. cerevisiae deletion strains, strain wtn01, hits give low values 1.02 | S. cerevisiae strains, strain wild type, hits give low values 1.01
